From PubChem
ELG1 DNA repair: ELG1-dependent DNA repair inhibition | HEK293T ELG1-luciferase reporter, luminescence, 16 h; DNA damage induced by 5-fluorouridine | Potency, µM (series often up to 46.1 µM), for the others: top-dose activity change, negative = inhibition, most hits filed as inhibitors | actives 2.3% (n = 330,000); note: % is set by controls: 0 for no effect and ±100 for the full control effect; nearly all actives have a fitted effect of over 55% in size
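HEK293T cells expressing luciferase-tagged ELG1 (2,000/well) received 5-Fluorouridine plus compound or DMSO for 16 hr at 37 °C. Luciferase was read by ONE-Glo luminescence after 30 min at room temperature.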
SMN2 splice up: enhancers of SMN2 splice variant expression; HEK293 SMN2-luciferase splicing reporter, luminescence, 30-36 h; Potency, µM (series often up to 46.1 µM), for the others: top-dose activity change, positive = activation, most hits filed as activators; actives 2.8% (n = 210,000); note: % of control where 0% means no effect; nearly all actives have a fitted effect of over 55% in size
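qHTS luciferase splicing reporter: luminescence rises when SMN2 exon 7 is included in transfected HEK293 cells. Compound exposure lasted 30-36 h at 37C, with 4.5 mM final sodium butyrate as control, followed by a ONE-Glo read.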
NPC1 prom act: NPC1 promoter activation. AID 485313. actives 2.4% (n = 320,000). Potency, µM (highest dose often 9.22 µM), inactives show at the highest dose activation, hits mostly activators. Huh7 NPC1 promoter luciferase reporter, 24 h; note: % of control where 0% means no effect; nearly all actives have a fitted effect of over 60% in size
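Luciferase expression driven by the NPC1 promoter was measured in stably transfected Huh7 cells after a 24 h compound incubation, using a luciferase reagent and a luminescence read.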
Rab9 prom act: activators of Rab9 promoter | Potency, µM (highest dose often 9.22 µM), inactives show at the highest dose activation, negative = inhibition, actives largely listed as activators | AID 485297 | actives 2.8% (n = 320,000) | Huh7 Rab9 promoter-luciferase reporter, luminescence, 24 h; note: % of control where 0% means no effect; nearly all actives have a fitted effect of over 60% in size
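Measured in stably transfected Huh7 cells bearing a Rab9 promoter–luciferase construct: 24 h compound treatment at 37 °C, followed by luminescence detection.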
FLuc counter: inhibits or activates purified firefly luciferase, miR-21 counter-screen; P08659; purified FLuc, Km substrates, luminescence inhibition; Potency, µM (highest dose often 57.5 µM), without a hit: top-dose activity change, negative = inhibition, hits mostly inhibitors; actives 6.9% (n = 360,000);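 note: plate controls were vehicle for no effect and reference inhibitor for full effect; nearly all actives have a fitted effect of over 55% in size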
Target sequence (P08659 whole entry, looked up): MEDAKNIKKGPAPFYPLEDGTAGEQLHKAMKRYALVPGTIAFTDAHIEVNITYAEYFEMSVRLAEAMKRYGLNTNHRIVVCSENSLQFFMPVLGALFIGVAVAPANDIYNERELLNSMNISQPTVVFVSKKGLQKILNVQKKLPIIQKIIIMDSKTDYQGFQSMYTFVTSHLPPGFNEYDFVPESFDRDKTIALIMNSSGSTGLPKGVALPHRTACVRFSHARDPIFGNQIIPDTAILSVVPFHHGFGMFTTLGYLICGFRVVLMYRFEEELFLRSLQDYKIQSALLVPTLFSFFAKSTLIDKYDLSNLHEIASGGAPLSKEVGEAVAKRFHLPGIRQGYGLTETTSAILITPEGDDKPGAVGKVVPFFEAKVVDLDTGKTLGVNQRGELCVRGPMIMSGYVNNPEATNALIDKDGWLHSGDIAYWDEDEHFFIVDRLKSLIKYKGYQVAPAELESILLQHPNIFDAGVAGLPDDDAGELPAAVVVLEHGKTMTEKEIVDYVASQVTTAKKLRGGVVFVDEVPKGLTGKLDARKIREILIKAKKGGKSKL
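Biochemical qHTS of compounds, final roughly 60 µM downward over six points, against 10 nM purified firefly luciferase using Km concentrations of substrates (10 uM D-luciferin, 10 uM ATP) in Tris acetate pH 7.5 buffer; luminescence output.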
ELG1 genotoxic: inducers of genotoxicity in HEK293T ELG1-luciferase cells. HEK293T ELG1-luciferase reporter, luminescence, 16 h. Potency, µM (doses to about 46 µM), for inactives: at the highest dose activity change, positive = activation, usual class: activators. actives 1.3% (n = 330,000); note: % of control where 0% means no effect; nearly all actives have a fitted effect of over 60% in size
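After overnight (16 hr) compound treatment at 37 °C, ELG1-luciferase HEK293T cells were lysed with ONE-Glo; luminescence quantified 30 min later at room temperature.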
* marks the source's active call; other numbers are inactive results; ? = inconclusive; . = not tested or not shown; [ ] = remark or other dose. The list is not random: actives were taken first. Their share in the collection is about 9.3%. Calls come from the whole dose curve; as a rule, active = well fitted curve in the direction sought with a large enough effect; inconclusive = small, poorly fitted or top-dose-only effect, or another doubt; inactive = no such curve, though single readings can be large; an effect the other way counts as inactive or inconclusive. Potency is the fitted concentration of half-maximal effect.

SMILES	ELG1 DNA repair	SMN2 splice up	NPC1 prom act	Rab9 prom act	FLuc counter	ELG1 genotoxic
O=C1CN(C(=O)CSc2nc3ccccc3n2CCc2ccccc2)c2ccccc2N1	?	12%	-1%	-3%	-1%	-7%
CCCCc1ccc(NC(=O)C2CCCO2)cc1 (stereo unspecified)	?	10µM*	1.6µM*	2.2µM*	13µM*	?
Cn1c(-c2ccc(F)cc2)cnc1SCC(=O)N1CCCCC1	?	8.9µM*	0.56µM*	0.5µM*	2.7µM*	2.6µM*
COC(=O)C1CCCCN1C(=O)c1ccc2oc(Cc3ccccc3)nc2c1 (stereo unspecified)	?	.	3.5µM*	?	15µM*	?
O=C(c1ccc(Cn2c(=O)[nH]c3ccccc3c2=O)cc1)N1CCN(c2ccc(Cl)cc2)CC1	23µM*	-39%	1%	-9%	5%	-18%
Cc1[nH]n2c(=O)c3c(nc2c1-c1ccc(Cl)cc1)CCC3	6%	.	-10%	-23%	1%	-18%
CCCCCOC(=O)Nc1nnc(CCCCC)s1	9%	25%	0%	-5%	2%	2%
CC(NCC(=O)NCCc1ccc(S(N)(=O)=O)cc1)c1ccc(F)cc1 (stereo unspecified)	7%	.	-2%	4%	-3%	-12%
Cc1ccc(Oc2ccc(OCC(=O)NC3CCS(=O)(=O)C3)cc2)cc1 (stereo unspecified)	12µM*	.	-8%	-10%	-7%	0%
N#Cc1ccccc1OCC(=O)Nc1ccc2c(c1)OCCCO2	?	.	2.2µM*	3.2µM*	17µM*	26%
Cc1ccnc(NC(=O)c2cccc(S(=O)(=O)N3CCOCC3)c2)c1	?	.	0%	13%	17µM*	?
Cc1ccc(-c2csc3ncnc(SCC(=O)NCC4CCCO4)c23)cc1 (stereo unspecified)	8%	.	10%	-2%	7%	1%
CCN1CCCC1CNC(=O)Cn1nc(C)n2c(cc3cc(C)ccc32)c1=O (stereo unspecified)	15%	.	-5%	5%	2%	5%
O=C(NCc1ccc2c(c1)OCO2)C(=O)NCC(c1ccco1)N1CCN(c2ccccc2)CC1 (stereo unspecified)	?	-57%	0%	-5%	3%	2%
Cn1c(CN2CCCCC2)nc2cc(NC(=O)c3cccc(Br)c3)ccc21	?	-54%	-1%	-17%	?	16%
O=C(CSc1nncc2ccccc12)Nc1ccc(F)cc1	-9%	.	-3%	0%	1%	-11%
Cc1ccccc1-c1nc2sc(-c3ccccc3)cc2c(=O)o1	19%	-5%	-34%	9%	4.8µM*	6%
COC(=O)c1ccccc1NC(=O)Nc1cc(C)ccn1	-13%	-9%	1%	-2%	2%	2%
O=[N+]([O-])c1ccc(N2CCN(c3nc(-c4ccc(Cl)cc4)cs3)CC2)cc1	?	-46%	-1%	-9%	6%	-11%
CCc1nnc(NC(=O)c2ccc(S(C)(=O)=O)cc2)s1	?	.	?	26%	21µM*	13%
CC(=O)c1sc(NC(=O)c2ccccc2F)nc1-c1ccccc1	?	11µM*	2.2µM*	1.8µM*	12µM*	-17%
O=C(N/N=C/c1ccc2c(c1)OCO2)c1ccc(COc2cccc3cccnc23)cc1	18µM*	7%	18%	?	5.4µM*	0%
CS(=O)(=O)C1=NSC2=NC(=O)/C(=C\c3ccc(OS(=O)(=O)c4ccccc4)cc3)C(=N)N21	?	.	0%	-2%	-11%	3%
Clc1ccc(-c2csc(N3CCCCCC3)n2)cc1	?	.	5%	5%	11µM*	8%
COc1ccc(C)cc1NC(=O)CSc1nnc(-c2ccco2)n1Cc1ccco1	-20%	-18%	-1%	2%	1%	-1%
CC(C)c1nnc(NC(=O)CCC(=O)NCc2ccccc2Cl)s1	13%	.	-6%	0%	0%	9%
